In assay [1] the test system is Wnt5a (protein binding on small-molecule microarray). Put plainly: Wnt5a binders on small-molecule microarray, primary screen, biophysical, 635/667 nm fluorescence (AID 1142).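 Also: fluorescence read at 667 nm with signal to noise per printed feature.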 The note with it: 635 nm fluorescence, higher = more signal.
Assay [2] in a line: cell viability in Huh7 cells, primary screen, cytotoxicity control for HCV replication inhibitor project, CellTiter-Glo luminescence, basal, 48 h (AID 1143).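 Also: Huh7 hepatoma cells carrying a hepatitis C replication reporter with no stimulus; test concentration not given here.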 The note with it: Huh7 HCV replicon, higher = more signal, called active from +8 up or from −8 down. For orientation: ATP-based viability assays read luminescence as a measure of living cells.
The nature of assay [3]: P. aeruginosa biofilm formation inhibitors, primary screen, PAO1 strain, BacTiter-Glo luminescence, LB-PBS (AID 1144). The note with it: 12 h, higher = more signal.
Assay [4] is described as follows: CREB reporter modulators without forskolin, primary screen, cell-based, PC12, CRE-LacZ reporter, unstimulated (AID 1145). The note with it: no forskolin, luminescence, 4.5 h, higher = more signal, called active from +8 up or from −8 down.
Assay [5] can be described thus: CREB reporter modulators under forskolin, primary screen, cell-based, PC12, CRE-LacZ reporter, forskolin-stimulated (AID 1146).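 Also: PC12 cells with 6xCRE LacZ reporter stimulated by forskolin 10 µM; beta-galactosidase reporter signal reflecting CREB driven transcription.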 The note with it: luminescence, 4.5 h, higher = more signal, called active from +8 up or from −8 down.
The target in assay [6] is Streptavidin (Streptomyces avidinii) (UniProt P22629). The assay can be described thus: streptavidin binders on small-molecule microarray, primary screen, artefact control for SMM compound annotation, biophysical, 635/667 nm fluorescence (AID 1147).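 Also: signal reflects streptavidin binding to arrayed compounds as a control protein.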 The note with it: streptavidin binding, higher = more signal.
Assay [7] can be described thus: small-molecule binders of probe aInhba, primary screen, biochemical, small-molecule microarray, 635/667 nm fluorescence (AID 1148).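 Also: score merges 667nm spot fluorescence with signal-to-noise for antibody binding to printed compounds.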 The note with it: higher = more signal.
The target of assay [8] is Torsin-1A (Homo sapiens) (UniProt O14656). The assay can be described thus: torsin A binders from cell lysate, primary screen, small-molecule microarray, wild-type, 635/667 nm (AID 1149). The note with it: COS7 hTOR1A-WT lysate, 635 nm fluorescence, higher = more signal.
Assay [9] shares this target. The assay can be described thus: small-molecule binders of mutant TOR1A in lysate, primary screen, cell lysate, small-molecule microarray, COS7 lysate, 635/667 nm fluorescence (AID 1150).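 Also: score pools 667 nm emission and signal to noise measuring lysate protein binding.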 The note with it: COS7 hTOR1A mutant lysate, 635 nm fluorescence, higher = more signal.
The test system of assay [10] is Sonic hedgehog protein (Shh). Put plainly: small-molecule binders of Shh protein, primary screen, biochemical, small-molecule microarray, 635/667 nm fluorescence (AID 1151).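 Also: Shh protein binding to compounds spotted on small-molecule microarray slides; score combines spot fluorescence intensity with signal-to-noise across triplicate slides.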 The note with it: small-molecule microarray binding, 635 nm fluorescence; higher = more signal.
Assay [11] is described as follows: E. coli DRC41 culture turbidity changes, primary screen, E. coli filamentation inducer project, strain DRC41, OD650, 48 h (AID 1152).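 Also: E. coli MC1000 strain DRC41 lacking acrAB efflux pump and sulA.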 The note with it: E. coli DRC41 (acrAB sulA), higher = more signal, called active from +8 up or from −8 down.
Assay [12] is described as follows: small-molecule binders of probe aLefty1, primary screen, biochemical, small-molecule microarray, 635/667 nm fluorescence (AID 1153).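 Also: score merges spot fluorescence with signal-to-noise ratio from the scanned slide images.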 The note with it: higher = more signal.
A short description of assay [13]: PSAC antagonists in infected red cells, primary screen, cell-based, P. falciparum Indochina, OD700, 1 h (AID 1154). The note with it: P. falciparum Indochina infected RBC osmotic lysis, higher = more signal, called active from +8 up or from −8 down.
Assay [14] can be described thus: PSAC antagonists in infected red cells, primary screen, cell-based, P. falciparum Indochina, OD700, 2 h (AID 1155).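 Also: lysis reports solute entry through the parasite surface anion channel PSAC; channel blockers reduce lysis of infected cells.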 The note with it: P. falciparum Indochina infected erythrocytes, osmotic lysis OD700; higher = more signal, called active from +8 up or from −8 down.
Assay [15] in a line: osmotic lysis modulators in infected erythrocytes, primary screen, PSAC antagonist project, cell-based, P. falciparum Indochina, OD700, 3 h (AID 1156). The note with it: higher = more signal, called active from +8 up or from −8 down.
Assay [16] can be described thus: PSAC antagonists in infected red cells, primary screen, cell-based, P. falciparum Indochina, OD700, 18 h (AID 1157). The note with it: P. falciparum Indochina infected erythrocytes, osmotic lysis OD700, 18 h; higher = more signal, called active from +8 up or from −8 down.
The nature of assay [17]: modulators of S6 phosphorylation in cells, primary screen, cell-based, A549, cytoblot, luminescence, serum-stimulated (AID 1158).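 Also: serum-stimulated A549 lung adenocarcinoma cells; signal is phosphorylated S6 detected by cytoblot immunostaining with HRP secondary.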 The note with it: A549 phospho-S6 cytoblot, 5 h, higher = more signal.
For assay [18], the target named is NADPH oxidase 2 (Homo sapiens) (UniProt P04839). Put plainly: NOX2-dependent H2O2 signal modulators, primary screen, NOX inhibitor project, cell-based, HEK293-NOX2, PMA-stimulated, Amplex Red fluorescence (AID 1159). Also: test concentration not given here. The note with it: 45 min, higher = more signal, called active from +8 up or from −8 down.
Assay [19] addresses NADPH oxidase 4 (Homo sapiens) (UniProt Q9NPH5). The assay can be described thus: NOX4-dependent H2O2 signal modulators, primary screen, NOX inhibitor project, cell-based, HEK293-NOX4, tetracycline-induced, Amplex Red fluorescence (AID 1160). The note with it: 45 min, higher = more signal, called active from +8 up or from −8 down.
Assay [20] deals with NADPH oxidase 5 (Homo sapiens) (UniProt Q96PH1). The assay can be described thus: NOX5-dependent H2O2 signal modulators, primary screen, NOX inhibitor project, cell-based, HEK293-NOX5, Amplex Red fluorescence (AID 1161). The note with it: HEK293-NOX5, ionomycin, 45 min, higher = more signal.

The source made the active and inactive calls. Unless noted, no rule for the calls is given here.

NADPH oxidase 5 (Homo sapiens), sequence (Q96PH1 whole entry, looked up): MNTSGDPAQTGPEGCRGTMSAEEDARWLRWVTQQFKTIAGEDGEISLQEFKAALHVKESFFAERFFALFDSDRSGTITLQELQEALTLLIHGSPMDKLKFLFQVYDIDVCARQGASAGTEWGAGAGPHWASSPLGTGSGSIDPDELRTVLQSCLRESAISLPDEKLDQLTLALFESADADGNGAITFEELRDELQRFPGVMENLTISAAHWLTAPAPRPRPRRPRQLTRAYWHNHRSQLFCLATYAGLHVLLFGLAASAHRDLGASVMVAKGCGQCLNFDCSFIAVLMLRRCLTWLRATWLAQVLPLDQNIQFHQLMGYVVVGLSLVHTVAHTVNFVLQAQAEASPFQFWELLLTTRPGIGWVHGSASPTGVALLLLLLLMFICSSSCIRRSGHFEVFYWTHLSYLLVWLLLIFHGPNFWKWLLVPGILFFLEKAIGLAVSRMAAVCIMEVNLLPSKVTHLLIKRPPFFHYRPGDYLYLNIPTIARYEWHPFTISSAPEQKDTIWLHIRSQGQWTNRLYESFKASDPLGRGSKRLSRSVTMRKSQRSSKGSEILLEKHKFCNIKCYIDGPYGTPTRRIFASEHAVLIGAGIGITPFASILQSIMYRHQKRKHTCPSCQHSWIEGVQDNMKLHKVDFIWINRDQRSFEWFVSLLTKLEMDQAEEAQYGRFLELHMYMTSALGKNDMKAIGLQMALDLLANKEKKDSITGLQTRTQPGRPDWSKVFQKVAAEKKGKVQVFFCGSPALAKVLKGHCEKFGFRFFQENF
Streptavidin (Streptomyces avidinii), sequence (P22629 whole entry, looked up): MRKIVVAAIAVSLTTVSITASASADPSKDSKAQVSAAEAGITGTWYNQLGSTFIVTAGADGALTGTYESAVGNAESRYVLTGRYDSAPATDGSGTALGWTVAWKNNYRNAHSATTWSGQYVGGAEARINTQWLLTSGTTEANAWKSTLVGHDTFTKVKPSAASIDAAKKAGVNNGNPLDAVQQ
NADPH oxidase 4 (Homo sapiens), sequence (Q9NPH5 whole entry, looked up): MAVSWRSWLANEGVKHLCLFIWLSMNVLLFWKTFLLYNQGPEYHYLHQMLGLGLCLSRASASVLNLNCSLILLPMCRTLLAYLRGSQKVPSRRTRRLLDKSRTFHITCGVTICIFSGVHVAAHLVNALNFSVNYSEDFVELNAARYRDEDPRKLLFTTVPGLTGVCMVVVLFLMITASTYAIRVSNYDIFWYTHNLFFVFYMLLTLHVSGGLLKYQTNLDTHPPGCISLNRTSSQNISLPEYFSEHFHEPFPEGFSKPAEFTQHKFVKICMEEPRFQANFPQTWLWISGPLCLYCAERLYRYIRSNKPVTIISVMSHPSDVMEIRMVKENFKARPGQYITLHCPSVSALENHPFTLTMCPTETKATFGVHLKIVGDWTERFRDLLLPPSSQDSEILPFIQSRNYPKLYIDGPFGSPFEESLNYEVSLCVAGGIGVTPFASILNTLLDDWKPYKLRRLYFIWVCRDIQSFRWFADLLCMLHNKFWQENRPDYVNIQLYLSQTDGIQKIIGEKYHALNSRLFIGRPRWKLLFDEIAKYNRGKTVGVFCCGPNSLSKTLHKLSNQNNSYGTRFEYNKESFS
Torsin-1A (Homo sapiens), sequence (O14656 whole entry, looked up): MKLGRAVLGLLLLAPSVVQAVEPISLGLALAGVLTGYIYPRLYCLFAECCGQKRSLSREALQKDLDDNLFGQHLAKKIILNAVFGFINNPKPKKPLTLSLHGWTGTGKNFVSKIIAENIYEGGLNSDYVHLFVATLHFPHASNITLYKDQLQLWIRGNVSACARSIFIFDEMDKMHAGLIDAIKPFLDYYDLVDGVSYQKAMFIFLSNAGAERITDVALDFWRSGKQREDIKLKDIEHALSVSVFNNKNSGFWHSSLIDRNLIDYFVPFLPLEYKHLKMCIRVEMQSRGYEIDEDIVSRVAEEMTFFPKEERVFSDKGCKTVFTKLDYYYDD
NADPH oxidase 2 (Homo sapiens), sequence (P04839 whole entry, looked up): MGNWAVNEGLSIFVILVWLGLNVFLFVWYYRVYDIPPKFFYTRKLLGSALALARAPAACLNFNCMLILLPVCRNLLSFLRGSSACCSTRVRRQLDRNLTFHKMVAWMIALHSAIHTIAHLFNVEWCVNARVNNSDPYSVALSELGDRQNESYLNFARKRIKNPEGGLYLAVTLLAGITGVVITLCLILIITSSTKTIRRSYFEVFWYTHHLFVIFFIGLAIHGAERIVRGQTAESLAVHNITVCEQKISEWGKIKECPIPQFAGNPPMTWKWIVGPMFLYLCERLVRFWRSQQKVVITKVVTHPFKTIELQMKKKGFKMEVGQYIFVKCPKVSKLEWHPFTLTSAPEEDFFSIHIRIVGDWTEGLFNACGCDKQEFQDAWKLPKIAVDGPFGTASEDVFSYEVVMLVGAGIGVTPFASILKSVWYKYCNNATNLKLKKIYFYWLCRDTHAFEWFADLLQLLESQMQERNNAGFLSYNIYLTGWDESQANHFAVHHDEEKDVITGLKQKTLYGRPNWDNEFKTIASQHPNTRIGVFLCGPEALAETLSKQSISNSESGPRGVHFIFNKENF

In the case of `COc1ccc([Si](C)(C)[C@H]2[C@H](CC(=O)N3CCC[C@H]3CO)O[C@@]3(C(=O)N(Cc4ccc(N5CCOC5=O)cc4)c4ccccc43)[C@@H]2C)cc1`, the composite z-score in assay [1] was 0.434; in assay [6] it was -0.0564; in [7], 0.235; with Torsin-1A (Homo sapiens) [8], 0.702; with Torsin-1A (Homo sapiens) [9], 0.64; in [10] it was 2.05. Further, the composite z-score in [12] stood at 0.298. For the same compound, the z-score was -2.09 (inactive) in assay [2]; 0.11 (inactive) in assay [3]; 0.702 (inactive) in assay [4]; -0.101 (inactive) in [5]; 0.397 (inactive) in assay [11]; 9.5 (active) in assay [13]. For the same compound, the z-score was 1.8 (inactive) in assay [14]; 0.088 (inactive) in assay [15]; 0.746 (inactive) in [16]; 0.0491 in assay [17]; 1.94 (inactive) in assay [18]; -0.0662 (inactive) in [19]. The same compound registered a z-score in assay [20] of 3.78.
For the compound `COCCCNC(=O)[C@@]1(CCC(=O)OC(C)(C)C)N=C(c2ccc(OCCCO)cc2)O[C@H]1c1ccccc1N=[N+]=[N-]`, the composite z-score in [1] is 0.573; in assay [6], 2.07; in assay [7], 0.545; with Torsin-1A (Homo sapiens) [8] it was 0.786; with Torsin-1A (Homo sapiens) [9], 1.04; in [10], -0.341. The compound further returned a composite z-score in [12] of 0.286. The z-score in [2] was -0.61 (inactive); in [3] it was 0.199 (inactive); in assay [4], 0.456 (inactive); in assay [5] it was -1.71 (inactive); in assay [11], 1.15 (inactive); in assay [13], 30.4 (active). Also, the z-score in [14] is 29.3 (active); in assay [15], 2.54 (inactive); in assay [16], 2.43 (inactive); in [17], -0.226; in [18] it was -1.35 (inactive); in assay [19] it was 0.197 (inactive). Further, the z-score in [20] is -2.03.
Turning to `[N-]=[N+]=Nc1ccccc1C[C@]1(C(=O)O)COC(c2ccc(OCCCO)cc2)=N1`, the composite z-score is -0.0485 in [1]; -0.213 in [6]; -0.0405 in assay [7]; -2.54 with Torsin-1A (Homo sapiens) [8]; -1.52 with Torsin-1A (Homo sapiens) [9]; -1.14 in assay [10]. This compound returned a composite z-score in [12] of 0.199. Moreover, the z-score is 0.0518 (inactive) in [2]; -0.812 (inactive) in assay [3]; 1.18 (inactive) in [4]; -0.313 (inactive) in assay [5]; -0.541 (inactive) in assay [11]; 23.9 (active) in [13]. Besides, the z-score was 8.27 (active) in assay [14]; 4.11 (inactive) in [15]; 0.935 (inactive) in assay [16]; -0.103 in [17]; -2.44 (inactive) in assay [18]; -0.992 (inactive) in assay [19]. For the same compound, the z-score in assay [20] was -2.7.
In the case of `CO[C@H]1O[C@H](CO)[C@@H](OC(=O)Nc2ccc(Br)cc2)[C@@H]2OC(=O)[C@@H](Cc3ccccc3)C/C=C/C[C@H](Cc3ccccc3)C(=O)O[C@@H]12`, the composite z-score in assay [1] is 0.891; in assay [6] it was -0.0062; in assay [7], 0.115; with Torsin-1A (Homo sapiens) [8], 0.048; with Torsin-1A (Homo sapiens) [9] it was 0.91; in assay [10] it was 0.0376. This compound gave a composite z-score in assay [12] of 0.057. Moreover, the z-score in assay [2] was -5.16 (inactive); in assay [3], -0.435 (inactive); in [4], -0.263 (inactive); in assay [5], -0.396 (inactive); in assay [11], 0.931 (inactive); in assay [13] it was 3.36 (inactive). Besides, the z-score in assay [14] is 0.956 (inactive); in assay [15], -1.12 (inactive); in assay [16], 1.35 (inactive); in assay [17], 0.311; in assay [18] it was 0.647 (inactive); in assay [19], 0.263 (inactive). The compound also registered a z-score in assay [20] of 0.0979.

(Values after PubChem BioAssay.)
